Laboratory results from PubChem BioAssay (NCI).
Compounds without any hit were thinned out: in the full panel of roughly 83,000, 20% have a hit.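 Plates (96-well) were seeded with cells, treated with compound at one concentration, and incubated for 48 hours before percent growth was determined.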 Activity calls are given as the source filed them.

These compounds were tested on SK-MEL-2 melanoma (assay: NCI-60 one-dose screen, 48 h (100 = growth as untreated, 0 = no growth, -100 = all killed)). Details: 10 µM unless noted.
Procedure: Growth inhibition of the SK-MEL-2 human tumor cell line is measured as a screen for anti-cancer activity. Cells are grown in 96 well plates and exposed to the test compound for 48 hours. Compounds are tested at a single concentration, which is 10^-5 M for most compounds. The reported endpoint is percent growth (GI% or GIPRCNT), where numbers from 0 - 100% represent growth inhibition, and numbers from -100% - 0 represent cell death. For example, a value of 40 represents 60% growth inhibition. A value of 0 means no net growth occurred over the course of the experiment. A value of -40 indicates 40% of cells at the beginning of the experiment died by the end of the experiment. A value of -100 means all cells are dead at the end of the experiment.
NCI-60 Human Tumor Cell Lines Screen was performed using the standard one-dose NCI protocol, which is described in more detail at https://dtp.cancer.gov/discovery_development/nci-60/default.htm.
Compounds with GIPRCNT values below 10 were considered active. Activity score was based on GIPRCNT using the following formula: […]
Score is 0 for GIPRCNT values of 100 or above, 50 for GIPRCNT values of 0, and 100 for GIPRCNT values of -100.
In the case of `Oc1ccccc1-c1nnc(COc2ccc(Cl)cc2Cl)o1`, the growth is reported as 37.9% (inactive).
`Clc1ccc(C2=NN[C@H](c3cn(-c4ccccc4)nc3-c3ccccc3)C2)cc1` was tested, and the growth was 91.4% (inactive).
In the case of `c1cn2cc(-c3ccc4ncn(C5CCCCC5)c4c3)nc(-c3ccc4c(c3)ncn4C3CCCCC3)c2n1`, the growth is reported as -65.6% (active).
In the case of `c1csc(-c2cnc3nonc3n2)c1`, the growth is reported as 105% (inactive).
In the case of `CCc1onc(-c2ccc(OC)cc2)c1-c1ccccc1OCCN(CC)CC`, the growth is reported as 94.9% (inactive).
`COc1cc(C2CC(c3ccc(Cl)cc3)=NN2C=O)ccc1Oc1ccnc2cc(Cl)ccc12` (stereo not given) was tested, and the growth was 86.7% (inactive).
In the case of `OC(COCc1ccccc1)COCc1ccccc1`, the growth is reported as 111% (inactive).
`Cc1nn(-c2cccc(Cl)c2)c(C)c1N=Nc1ccc(Br)cc1` was tested, and the growth was 102% (inactive).
With `O=C1/C(=C/c2cc(F)cc(F)c2)Cc2cc(F)cc(F)c21` the growth was 93.7% (inactive).
With `CCOC(=O)Nc1ccc2nc(N3CCCCCC3)sc2c1` the growth was 36.8% (inactive).
`Cc1cc(-c2ccc(N=Nc3c(S(=O)(=O)O)cc4cc(S(=O)(=O)O)cc(O)c4c3O)c(C)c2)ccc1N=Nc1c(S(=O)(=O)O)cc2cc(S(=O)(=O)O)cc(O)c2c1O` was tested, and the growth was 90.6% (inactive).
With `CCCCCCCCCCCCCCCCCC1=NCCN1CCO` the growth was 88.9% (inactive).
`COc1ccc(C2=NNC(c3ccc(Oc4nc5c(c(=O)n(C)c(=O)n5C)n4C)c(OC)c3)C2)cc1` (stereo not given) was tested, and the growth was 99.4% (inactive).
With `CCCCCCCCCCCCNC(=O)N[C@H](C(=O)N[C@H]1/C=C/CCNC(=O)/C=C/[C@H](C)NC1=O)C(C)C` the growth was 8.32% (active).
For `O=C1c2cccc3cccc(c23)C(=O)N1CCCCCCCCCCN1C(=O)c2cccc3cccc(c23)C1=O`, the growth was 93.6% (inactive).
`Cn1cnc([N+](=O)[O-])c1S(=O)(=O)Oc1cccc2ccccc12` was tested, and the growth was 85% (inactive).
`N/C(=N\O)c1ncc(-c2ccc(C(F)(F)F)cc2)c(NC2CCCCCC2)n1` was tested, and the growth was -90.6% [100 µM] (active).
With `CCCCCCCCCCCCC1CCC(=O)O1` (stereo not given) the growth was 103% (inactive).
For `Clc1cc2nc(-c3ccccc3)c(-c3ccccc3)nc2cc1Cl`, the growth was 87.9% (inactive).
With `CC(C)(C)c1cc(C[P+](c2ccccc2)(c2ccccc2)c2ccccc2)cc(C(C)(C)C)c1O` the growth was -39.9% (active).
For `CC1=CC(=O)OC1C/C=C(\C)CCC1[C@@]2(C)CCC[C@@](C)(C(=O)O)C2CC[C@@]1(C)O` (stereo not given in full), the growth was 16.5% (inactive).
For `Cc1[nH]c2ccccc2c1C1=CC(=O)C=CC1=O`, the growth was 93.7% (inactive).
In the case of `CCOC(=O)c1cc(N)nc2ccccc12`, the growth is reported as 99.9% (inactive).
With `CCN1C(=O)N(CC)C2C1NC(=O)N2/N=C/C=C/c1ccccc1` (stereo not given) the growth was 34.3% (inactive).
With `COc1ccc(N=C2CSc3nnc(-c4cc(F)c(Cl)cc4Cl)n3N2)cc1` the growth was 25.8% (inactive).
In the case of `CCOC(=O)C1C(=O)C=C(c2cc(OC)c(OC)c(OC)c2)CC1c1sc(N(C)Cc2ccccc2)nc1Cl` (stereo not given), the growth is reported as 71.9% (inactive).
With `NS(=O)(=O)c1ccc(CCn2c(SCC(=O)N/N=C/c3ccccc3O)nc3ccccc3c2=O)cc1` the growth was 14.2% (inactive).
With `Fc1cc(-c2cnc3nonc3n2)c(Cl)cc1Cl` the growth was 102% (inactive).
With `CCS(=O)(=O)Nc1cccc(Nc2c3cccc(C)c3nc3c(C)cccc23)c1OC` the growth was 51.4% (inactive).
`CCN(CC)c1ccc2c(cc1=O)[C@@H](NC(C)=O)CCc1cc(OC)c(OC)c(OC)c1-2` was tested, and the growth was 4.73% (active).
In the case of `Cc1ccc(NC(=O)c2sc3nc4c(cc3c2N)C(=O)CCC4)cc1Cl`, the growth is reported as 112% (inactive).
For `C#Cc1cccc(Nc2nc3cc([N+](=O)[O-])ccc3nc2Nc2ccc(O)cc2)c1`, the growth was -29.5% (active).
With `Clc1ccc(Cl)c(N=Cc2ccc3c(c2)OCO3)c1` the growth was 109% (inactive).
For `Cc1cc(O)c2cc3c(O)c(O)ccc3cc2c1`, the growth was 124% (inactive).
In the case of `O=C(CCCCCCN1CC(=O)N2[C@@H](c3ccc(Cl)c(Cl)c3)c3[nH]c4ccccc4c3C[C@H]2C1=O)NO`, the growth is reported as 79.9% (inactive).
For `Cc1nn(-c2ccccc2)c2nc3c(nc12)C1=NCCN1C(c1ccc(Cl)cc1)N3` (stereo not given), the growth was 79.5% (inactive).
`CSc1ccc(/C=C2\C=C(CC(=O)NCc3ccc(C(=O)c4ccccc4)cc3)c3cc(F)ccc32)cc1` was tested, and the growth was -3.62% (active).
In the case of `Cc1cc([N+](=O)[O-])c(C)cc1N`, the growth is reported as 107% (inactive).
For `COc1cc(CN(CCC(O)N2CCCC2=O)Cc2ccc3c(c2)OCO3)cc(OC)c1OC` (stereo not given), the growth was 94.5% (inactive).
`COc1ccc(-c2cnnn2-c2nonc2-n2cccc2)cc1` was tested, and the growth was 54.6% (inactive).
